Active and inactive are the calls of the source. The calls were made as follows: active = hit-call score of the fitted dose curve at least 0.9, where 1 is the maximum; inactive = score below 0.9.

Outcome and AC50 data for 40 compounds are collected here from PubChem BioAssay (EPA / NIEHS).

A short description of this test: ATG_TA_CIS: Attagene CIS-FACTORIAL HepG2 Assay for human TA Basal Promoter (AID 2282964). As to conditions: HepG2 Attagene CIS-factorial TA basal promoter reporter; actives raise or lower the signal. On the procedure:
ATG_CIS is a cell-based, multiplexed-readout assay that uses HepG2, a human liver cell line, with measurements taken at 24 hours after chemical dosing in a 24-well plate.ATG_TA_CIS is one of 52 assay component(s) measured or calculated from the ATG_CIS assay. It is designed to make measurements of mRNA induction, a form of inducible reporter, as detected with fluorescence intensity signals by Reverse transcription polymerase chain reaction (RT-PCR) and Capillary electrophoresis technology.Data from the assay component ATG_TA_CIS was analyzed into 1 assay endpoint. This assay endpoint, ATG_TA_CIS, was analyzed with bidirectional fitting relative to DMSO as the negative control and baseline of activity. Using a type of inducible reporter, measures of mRNA for gain or loss-of-signal activity can be used to understand the background control at the transcription factor-level as they relate to the gene . Furthermore, this assay endpoint can be referred to as a secondary readout, because this assay has produced multiple assay endpoints where this one serves a background control function. To generalize the intended target to other relatable targets, this assay endpoint is annotated to the background measurement intended target family, where the subfamily is internal marker.
Human liver HepG2 cells are transiently transfected with multiple reporter transcription units (MRTUs) in 6-well plates using FuGene 6 reagent (Roche; 3 ml FuGene/1 mg DNA). The MRTU constructs are regulated by a cis-regulating element (promoter). […] A major difference between the CIS and TRANS system is that in CIS activities of endogenous TFs are measured, whereas the TRANS assay evaluates changes in activities of exogenous, chimeric NR-Gal4 proteins. […] At the end of 24 hour incubation, total RNA was isolated using TriZol reagent (Invitrogen). The isolated RNA is then reverse-transcribed using oligo(dT) primer and Mo-MLV reverse transcriptase (Invitrogen) with DNAse I (Ambion) treatment for 30 min. The one-tenth of the produced cDNA was amplified by PCR using Taq DNA polymerase (Invitrogen) and two reporter sequence-specific primers. The PCR products were fluorescently labeled by primer extension with 6-arboxyfluorescein (6-FAM) 5'-labeled reporter sequence-specific primer (2 min at 95 C, 20 s at 68 C and 10 min at 72 C) and these products were digested with 5U of HpaI (New England Biolabs) for 2h at 37 C. The fragments were purified using Qiaquick PCR columns (Qiagen), analyzed on an ABI 3130xL genetic analyzer (Applied Biosystems) with peak positions identified by using a set of X-rhodamine (ROX)-labeled MapMarker1000 molecular weight standards (BioVentures). The raw capillary electrophoresis data was processed using Attagraph software (Attagene).
On to `Oc1ccccc1`, for which the compound was classed as inactive.

With `CC/C(=C(/CC)c1ccc(O)cc1)c1ccc(O)cc1`, the result was inactive.

With `O=C(O)c1ccccc1-n1cc(C(=O)O)c(=O)c2cc(Nc3c(F)cc(F)cc3Cl)c(Cl)cc21`, the compound was called inactive.

As for `CN1C(=O)N(c2ccccc2Br)Cc2cnc(Nc3ccc4c(c3)OCC(CO)O4)nc21` (stereo not given), the AC50 is 15.8 µM (active).

With `CCCC(=O)OCCC(C)C`, the result was inactive.

As for `CCOC(=O)O[C@H](C)OC(=O)c1ccc2c(c1)cc(C(=O)NC1CCN(C(C)C)CC1)n2Cc1cc(-c2ccc(Cl)s2)on1`, the compound was classed as inactive.

For `CC(C)(O)c1ccc(CNC(=O)c2cccnc2Oc2ccc3nonc3c2)cc1`, the compound was classed as inactive.

For the compound `NC(=O)c1nc(-c2cccc(-c3cc(F)ccc3OCC(F)(F)C(F)(F)F)c2)n[nH]1`, the AC50 was 43.7 µM (active).

With `OCCO`, the compound was called inactive.

For `O=c1[nH]sc2ccccc12`, the compound was called inactive.

`O=C(Nc1ccc(Cl)cc1)Nc1ccc(Cl)c(Cl)c1`: the call was inactive.

On to `C[C@]12CC[C@@H]3c4ccc(O)cc4CC[C@H]3[C@@H]1CCC2=O`, for which the compound was called inactive.

Regarding `CCN(Cc1cccnc1)C(=O)c1cccc(Cl)c1[C@]1(C)C(=O)N(Cc2ccc(OC)cc2OC)c2ccc(Cl)cc21`, the AC50 is 4.5 µM (active).

In the case of `CCN(CC)C(=O)c1cc(S(=O)(=O)Cc2ccccc2)c(N2CCC(c3ccccc3)CC2)cc1N(CC)CCN(C)C`, the compound was called inactive.

Turning to `Oc1ccc2ccccc2c1`, the outcome was inactive.

For the compound `CCCCCCCCCCCC[N+](C)(C)C`, the call was inactive.

For `c1ccc2n[nH]nc2c1`, the call was inactive.

Take `O=C=NCCCCCCN=C=O`: the outcome was inactive.

In the case of `O=CCCCC=O`, the compound was called inactive.

As to `CN(C)c1ccc(C(=C2C=CC(=[N+](C)C)C=C2)c2ccc(N(C)C)cc2)cc1`, the AC50 is 0.99 µM (active).

In the case of `CN1C(=O)CC[C@H]1c1cccnc1`, the compound was called inactive.

Take `Cc1cc(F)ccc1-c1cc(N2CC[C@@H](O)[C@H]2CO)ncc1N(C)C(=O)C(C)(C)c1cc(C(F)(F)F)cc(C(F)(F)F)c1`: the result was inactive.

Turning to `c1ccc(C[n+]2cccc3ccccc32)cc1`, the outcome was inactive.

With `CO[C@H]1/C=C/O[C@@]2(C)Oc3c(C)c(O)c4c(O)c(c(/C=N/N5CCN(C)CC5)c(O)c4c3C2=O)NC(=O)/C(C)=C\C=C\[C@H](C)[C@H](O)[C@@H](C)[C@@H](O)[C@@H](C)[C@H](OC(C)=O)[C@@H]1C`, the outcome was inactive.

As to `Cc1occc1C(=O)Nc1ccc(C(=O)N2CCC(F)(F)/C(=C\C(=O)N3CCC(N4CCCCC4)CC3)c3ccccc32)cc1`, the compound was called inactive.

As for `Cc1cccc2ccccc12`, the compound was classed as inactive.

In the case of `NCc1cccc(C2CCN(C(=O)c3ccc(C#Cc4ccccc4F)o3)CC2)c1`, the AC50 was 16.1 µM (active).

For `COc1cc(C(=O)NC2CCN(C)CC2)ccc1Nc1ncc2c(n1)N(C1CCCC1)CC(F)(F)C(=O)N2C`, the result was inactive.

In the case of `CCCCCCCCCCCO`, the result was inactive.

Take `C[C@]12CC[C@@H]3c4ccc(O)cc4CC[C@H]3[C@@H]1CC[C@H]2O`: the compound was classed as inactive.

Regarding `CC[C@H](NC(=O)c1cc(F)ccc1NS(=O)(=O)c1cccc2cccnc12)c1ccccc1`, the compound was classed as inactive.

Take `COCC(C)OCC(C)OCC(C)O` (stereo not given): the compound was called inactive.

As for `Cc1c2ccccc2c(C)c2c1ccc1ccccc12`, the call was inactive.

Consider `COc1ccc2cc(S(=O)(=O)N[C@H](CC(=O)N[C@H](Cc3ccc(CN4[C@H](C)CCC[C@@H]4C)cc3)C(=O)N(C)C(C)C)c3ccc4c(c3)OCO4)ccc2c1`, for which the AC50 is 11 µM (active).

For the compound `CN(C)C(=O)C1(N2CCCCC2)CCN(CC[C@@]2(c3ccc(Cl)c(Cl)c3)CN(C(=O)c3ccccc3)CCO2)CC1`, the compound was called inactive.

As for `Cc1ccc2oc(CN(Cc3ccccc3)C(=O)Nc3c(F)cc(F)cc3F)c(-c3ccc(Cl)cc3)c2c1`, the result was inactive.

Turning to `Cc1oc2c(NC(=O)c3c(Cl)cccc3Cl)cccc2c1C(C)(C)O`, the AC50 was 41.5 µM (active).

Consider `CC1(C)NC(=O)N(c2ccc([N+](=O)[O-])c(C(F)(F)F)c2)C1=O`, for which the outcome was inactive.

Consider `CCCOC(=O)c1cc(O)c(O)c(O)c1`, for which the outcome was inactive.

Take `O=c1ccc2ccccc2o1`: the outcome was inactive.

The AC50 is the concentration at which the activity in the assay is half-maximal.
